Assay outcomes: PubChem BioAssay, National Center for Advancing Translational Sciences (NCATS)
Only a selection was taken, and hits are over-represented in it overall.
LmPK inhibitor: LmPK (Leishmania mexicana) enzyme inhibition; Q27686; purified LmPK, Kinase-Glo ATP luminescence, 1 h; Potency, µM (doses to about 57.5 µM), for the others: at the highest dose activity change, negative = inhibition, actives largely listed as inhibitors; 290,000 compounds, 0.37% hits; note: potency is the fitted concentration of half-maximal effect; % is set by controls: 0 for no effect and ±100 for the full control effect
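Kinase-Glo luminescence read after 1 h RT reaction of 0.1 nM LmPK with 0.5 mM PEP and 0.1 mM ADP. Activity scaled between uninhibited and enzyme-free controls.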
CHX counter: counter-screen for Shiga toxin inhibitors: cycloheximide protein synthesis inhibition. cell reporter, cycloheximide protein synthesis inhibition counterscreen. max response, %. 300,000 compounds, 12% hits. AID 2314; in the data active = max response mostly above about 13%, no sharp cut-off; inactive = mostly below about 14%; note: read at 38.3 µM for the half of the compounds with a filed dose; 0% is about no effect
Shiga inhibitor: Shiga toxin inhibition; Vero cells, Shiga toxin protein synthesis inhibition reporter; inhibition, % at 38.7 µM; 290,000 compounds, 9.2% hits; in the data active = inhibition mostly above about 28%, no sharp cut-off; inactive = mostly below about 43%; note: 0% is about no effect
FBPA Giardia inh: inhibitors of Giardia lamblia fructose-1,6-bisphosphate aldolase; A8B2U2; purified Giardia FBPA; Potency, µM (highest dose often 59.6 µM), inactives show at the highest dose activity, negative = inhibition, hits mostly inhibitors; 290,000 compounds, 0.71% hits; AID 2451; note: potency is the fitted concentration of half-maximal effect; % is set by controls: 0 for no effect and ±100 for the full control effect; nearly all actives have a fitted effect of over 55% in size
Target sequence (A8B2U2 whole entry, looked up): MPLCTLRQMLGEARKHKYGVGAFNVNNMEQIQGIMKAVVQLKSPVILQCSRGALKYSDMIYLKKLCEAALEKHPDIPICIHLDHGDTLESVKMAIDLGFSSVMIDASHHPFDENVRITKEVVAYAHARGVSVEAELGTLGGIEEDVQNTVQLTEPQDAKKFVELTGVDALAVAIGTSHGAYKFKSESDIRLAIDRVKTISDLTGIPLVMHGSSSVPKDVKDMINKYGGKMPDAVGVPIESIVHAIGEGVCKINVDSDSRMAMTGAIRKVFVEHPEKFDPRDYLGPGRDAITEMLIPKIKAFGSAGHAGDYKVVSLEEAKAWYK
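40 nM FBPA preincubated 10 min at RT with compound (up to 57.5 uM final), then substrate plus GAPDH/TPI/NAD/arsenate coupling and diaphorase/resazurin added. Fluorescence read after 20 min at RT, 525/598 nm.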
TbPYK inhibitor: inhibitors of Trypanosoma brucei pyruvate kinase. TbPYK enzyme, Kinase-Glo Plus ATP luminescence, 45 min. Potency, µM (series often up to 76.8 µM), inactives show at the highest dose activity, negative = inhibition, hits mostly inhibitors. 410,000 compounds, 0.12% hits. Q57TT1; note: potency is the fitted concentration of half-maximal effect; % is set by controls: 0 for no effect and ±100 for the full control effect; nearly all actives have a fitted effect of over 50% in size
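Enzyme and substrate buffer are dispensed first and compound is pin-transferred. ADP at 130 uM final then starts the reaction, which runs 45 min at room temperature. Detection reagent is added for 10 min before luminescence is imaged.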
RE007 growth inh: less growth of the S. pombe RE007 Vpr strain; S. pombe RE007 Vpr strain, BacTiter-Glo ATP luminescence, 24 h; AID 651644; 360,000 compounds, 0.21% hits; Potency, µM (series often up to 92.2 µM), without a hit: at the highest dose activity change, negative = less growth, most hits filed as inhibitors; active = well fitted falling curve with a large enough effect; note: potency is the fitted concentration of half-maximal effect; % is set by controls: 0 for no effect and ±100 for the full control effect; nearly all actives have a fitted effect of over 50% in size
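Fission yeast strain RE007, carrying one chromosomally integrated HIV-1 vpr copy, was seeded at OD 0.01 in PMG+AL medium with 23 nL pinned compound. After 24 h at 30 °C and 99% humidity, viability was read by BacTiter-Glo luminescence.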
* = called active by the depositor. Unless noted, calls come from the whole dose curve; as a rule, active = well fitted curve in the direction sought with a large enough effect; inconclusive = small, poorly fitted or top-dose-only effect, or another doubt; inactive = no such curve, though single readings can be large; an effect the other way counts as inactive or inconclusive.

Results for Cc1nn(C)c(C(=O)Nc2ccc3c(c2)OCO3)c1[N+](=O)[O-] ?
LmPK inhibitor: -10%; CHX counter: 21*; Shiga inhibitor: 36; TbPYK inhibitor: -8%; RE007 growth inh: -3%

Results for CCCOc1ccc(CN(CCC#N)C(=S)NC(=O)c2ccccc2)cc1 ?
LmPK inhibitor: -3%; CHX counter: 23*; Shiga inhibitor: -32; FBPA Giardia inh: inconclusive; TbPYK inhibitor: -19%; RE007 growth inh: -3%

What do the screens show for `O=C(Nc1ncc2c(n1)-c1ccccc1CC2)c1cccs1`?
LmPK inhibitor: -4%; CHX counter: 28*; Shiga inhibitor: 64; FBPA Giardia inh: -29%; TbPYK inhibitor: -3%; RE007 growth inh: -2%

What do the screens show for `Cc1cccc(NC(=O)c2sc3nc(-c4ccccc4)cn3c2C)c1C`?
TbPYK inhibitor: 2%

What do the screens show for `CN(Cc1nc(-c2ccccn2)no1)S(=O)(=O)c1ccccc1`?
LmPK inhibitor: 2%; CHX counter: 24*; Shiga inhibitor: 61*; FBPA Giardia inh: 12%; TbPYK inhibitor: -6%; RE007 growth inh: 9%

How did Fc1cccc(Cl)c1CNCCCSc1ncccn1 do in these assays?
LmPK inhibitor: 5%; CHX counter: 4; Shiga inhibitor: 12; FBPA Giardia inh: inconclusive; TbPYK inhibitor: 9%; RE007 growth inh: -8%

What do the screens show for `C/C(=N\NC(=O)c1ccn(C)n1)c1ccco1`?
LmPK inhibitor: -5%; CHX counter: 40*; Shiga inhibitor: 85*; FBPA Giardia inh: 1%; TbPYK inhibitor: -6%; RE007 growth inh: 6%

Results for COc1ccc2c(Cl)c(C(=O)NC3CCS(=O)(=O)C3)sc2c1 (centres undefined) ?
LmPK inhibitor: 0%; CHX counter: 20*; Shiga inhibitor: 36*; FBPA Giardia inh: 1%; TbPYK inhibitor: 1%; RE007 growth inh: 26%

How did NS(=O)(=O)c1cc(C(=O)Nc2ccc3c(c2)OCCCO3)ccc1Cl do in these assays?
LmPK inhibitor: -6%; CHX counter: 19*; Shiga inhibitor: 58*; FBPA Giardia inh: -2%; TbPYK inhibitor: 5%; RE007 growth inh: 0%

Results for COc1ccc(/C=C(\C#N)C(=O)Nc2cccc(C)n2)cc1 ?
LmPK inhibitor: -5%; CHX counter: 25*; Shiga inhibitor: 36*; FBPA Giardia inh: 1%; TbPYK inhibitor: 1%; RE007 growth inh: 2%

Results for CCOc1ccc(C2Nc3ccccc3-c3nnc(SCc4ccccc4)nc3O2)cc1OC (centres undefined) ?
TbPYK inhibitor: 6%

What do the screens show for `Cc1ccc(/C=C/C(=O)NCCc2c[nH]c3ccccc23)o1`?
LmPK inhibitor: -1%; CHX counter: 2; Shiga inhibitor: 1; FBPA Giardia inh: -2%; TbPYK inhibitor: -22%; RE007 growth inh: 7%

Results for Cc1ccc(C)c(NC(=O)CCc2ccc(C)o2)c1 ?
LmPK inhibitor: 3%; CHX counter: -3; Shiga inhibitor: -11; FBPA Giardia inh: 0%; TbPYK inhibitor: 8%; RE007 growth inh: -15%

How did O=C(c1cc(-c2cccc(O)c2)on1)N1CCCCC1 do in these assays?
LmPK inhibitor: -22%; CHX counter: 35*; Shiga inhibitor: 37*; FBPA Giardia inh: 5%; TbPYK inhibitor: -4%; RE007 growth inh: -13%

What do the screens show for `COc1cc(C2CC(=O)N3CN(Cc4ccco4)CSC3=C2C#N)ccc1OCc1ccccc1` (centres undefined)?
LmPK inhibitor: -7%; CHX counter: 1; Shiga inhibitor: 18; FBPA Giardia inh: inconclusive; TbPYK inhibitor: inconclusive; RE007 growth inh: 6%

Results for Cc1ccc(S(=O)(=O)C(CNC(=O)C(=O)NCCc2ccc(F)cc2)c2cccs2)cc1 (centres undefined) ?
TbPYK inhibitor: -5%

How did CC1CC=CC2C1C(=O)N(Cc1ccccc1)C2c1ccc(-c2cc3ccccc3s2)cc1F (centres undefined) do in these assays?
CHX counter: 49*; Shiga inhibitor: 96*; FBPA Giardia inh: 0%

What do the screens show for `COc1ccc(NC(=O)Cn2c(=O)n(-c3ccccc3)c(=O)c3c4c(sc32)CCCC4)cc1`?
TbPYK inhibitor: 5%
